# D3 ag: activates the human D3 dopamine receptor | P35462 | max activation, % | D3R DiscoveRx beta-arrestin cells, luminescence, 90 min | hit rate 0.58% among 410,000; in the data active = max activation above about 30%; also: 0% is about no effect
#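 Agonist mode: compounds and dopamine controls were applied to plated cells for 90 min at 37 degrees C after an overnight attachment at 1500 cells/well. Luminescent read-out followed 30 - 60 minutes at room temperature with DiscoveRx detection reagent.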
# DRD3 antagonist: blocks the human D3 dopamine receptor; P35462; D3R cells, DiscoveRx beta-arrestin luminescence, antagonist mode; hits give low values; max response, negative = inhibition, %; hit rate 2.5% among 360,000; AID 652054; in the data active = max response below about -50%; inconclusive = no clear call, values can overlap the other calls; also: % is scaled to controls: 0 for no effect and ±100 for the full control effect
#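 Cells plated overnight at 1500 cells/well, then exposed to library compounds with dopamine controls for 90 minutes at 37 degrees C. DiscoveRx reagent added for 30–60 minutes at room temperature; luminescence read, quantitative HTS format.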
# D1 antag: human D1 dopamine receptor antagonism; activity change, negative = inhibition, % at 10 µM; HEK293 TREx D1 cells, calcium flux, dopamine EC80; hits give low values; AID 504652; hit rate 3.2% among 360,000; in the data active = activity change below about -30%; also: % is scaled to controls: 0 for no effect and ±100 for the full control effect
# Target sequence (P21728 whole entry, looked up): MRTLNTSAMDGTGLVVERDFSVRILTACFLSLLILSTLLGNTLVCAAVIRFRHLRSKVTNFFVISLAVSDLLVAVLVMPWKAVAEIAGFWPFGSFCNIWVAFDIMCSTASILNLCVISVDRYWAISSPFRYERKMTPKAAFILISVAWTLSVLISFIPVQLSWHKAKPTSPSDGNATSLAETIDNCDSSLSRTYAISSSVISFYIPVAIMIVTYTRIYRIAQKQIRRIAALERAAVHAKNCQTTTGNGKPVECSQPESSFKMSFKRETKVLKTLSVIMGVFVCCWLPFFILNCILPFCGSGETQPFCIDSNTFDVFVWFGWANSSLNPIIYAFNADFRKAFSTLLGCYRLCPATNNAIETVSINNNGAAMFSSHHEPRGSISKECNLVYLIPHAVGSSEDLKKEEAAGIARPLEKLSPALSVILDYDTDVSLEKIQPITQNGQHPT
#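 Inducible Hek293 Trex D1 cells (tetracycline, overnight, 30 C). Calcium dye 30–90 min RT. Antagonist mode: EC80 dopamine added after 180 s compound read.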
# D1 agonist: activates the human D1 dopamine receptor; P21728; HEK293 T-REx D1 cells, calcium flux, agonist mode; activation, % at 2 µM; hit rate 1% among 360,000; AID 504660; in the data active = activation above about 30%; also: 0% is about no effect
#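 Agonism was scored from calcium flux recorded over 180 s (1 read/s) after pintool compound addition, following a 10-cycle baseline. Cells were inducible force-coupled HEK293 TREx D1, plated overnight at 30 C and loaded with no-wash calcium dye.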
# D1 PAM: enhances dopamine response at the human D1 receptor; AID 504651; potentiation, % at 10 µM; HEK293 TREx D1 cells, calcium flux, dopamine EC20 potentiation; hit rate 0.036% among 360,000; P21728; in the data active = potentiation above about 30%; also: 0% is about no effect
# Numbers without * were called inactive; ? = inconclusive; nt = no result shown; ! = not active in a repeat. Sampled rows, rich in hits. Any-hit rate of the full collection: about 6%.
SMILES,D3 ag,DRD3 antagonist,D1 antag,D1 agonist,D1 PAM
CCCCN(CCCC)C1=C(C(=O)c2ccccc2)N(CC)S(=O)(=O)c2ccccc21,-6,nt,6,-2,1
COc1cccc(C2=NN(S(C)(=O)=O)C(c3cn(-c4ccccc4)nc3-c3cccs3)C2)c1 (stereo not given),9,nt,-39*,1,-2
O=C(Nc1ccccc1)c1[nH]ncc1[N+](=O)[O-],2,-63*,-5,4,-2
COc1cc2c(-c3ccccc3C)nc3c(c(C)nn3-c3ccccc3)c2cc1OC,41*,nt,6,3,0
COc1ccccc1CNS(=O)(=O)c1ccc2c(c1)CC(C)N2C(=O)C1CCC1 (stereo not given),2,1,-32*!,20,-17
CNC(=S)N1CCN(c2ccccc2OC)CC1,-5,?,-46*,0,-5
COc1ccccc1N1CCN(c2ncnc3c2c(-c2ccccc2)cn3-c2cccc(C)c2)CC1,-5,nt,-8,4,0
O=C(c1cccc2ccccc12)N1CCC(N2CCN(c3ccccc3)CC2)CC1,75*,-58*,6,0,-2
O=C(c1cc(Cl)nc2ccccc12)N1CCN(S(=O)(=O)c2cccc(C(F)(F)F)c2)CC1,6,-5,-33*,-1,-6
COc1cc(OC)cc(C(=O)NC(C(=O)NCCc2ccccn2)C(C)C)c1 (stereo not given),-5,4,nt,nt,nt
Cc1ccc(CCNC(=O)C2CCCN(S(=O)(=O)c3ccc4c(c3)oc(=O)n4C)C2)cc1 (stereo not given),2,nt,-6,-1,1
Cc1cc(NC(=O)Cn2c(=O)oc3cc(S(=O)(=O)N4CCCC4)ccc32)ccc1Br,-1,nt,13,4,-1
CC(=O)Nc1ccc(Nc2nc(C)c([N+](=O)[O-])c(N(C)c3ccccc3)n2)cc1,-3,6,-32*,6,-11
Cc1ccc(NC(=O)c2ccccc2NS(=O)(=O)c2ccc(Cl)s2)cc1,11,20,-44*,26,0
CC(=O)Nc1ccc(NC2CCCCC2NS(=O)(=O)c2ccccc2)cc1 (stereo not given),0,3,11,0,-1
CC1(C(=O)NS(=O)(=O)c2ccc(Cl)cc2)CCN1C(=O)CCc1ccc(Cl)cc1Cl (stereo not given),-15,-52*,nt,nt,nt
O=C(c1ccccc1)N1CCN(CC2CC=CCC2)CC1 (stereo not given),-4,-60*,6,4,-9
O=C(C(Cc1ccccc1)n1cccc1)N1CCN(c2ccccc2)CC1 (stereo not given),-9,0,5,11,nt
O=C(CCCCn1c(=O)c2ccccc2n(CC(=O)NC2CCCC2)c1=O)NC1CCCC1,-1,-16,-39*,0,-1
CCOC(=O)c1c(-c2ccc3ccccc3c2)csc1NC(=O)CCCC(=O)O,6,29,-56*,18,-7
CCc1cccc(C)c1NC(=O)c1cccnc1,2,5,-32*,3,-5
COc1ccc(-n2nnc(-c3nc(-c4ccc5c(c4)OCO5)no3)c2C)cc1Cl,8,nt,-11,2,-3
COc1ccc(Cn2c(=O)n(-c3ccc(OC)cc3)c(=O)c3c2c2cc(OC)ccc2n3C)cc1,6,nt,-9,7,2
Cc1ccc(C)c(N2CCN(Cc3nnnn3C3CCCCC3)CC2)c1,2,-14,12,3,6
CC(NCCC(c1ccccc1)c1ccccc1)c1ccccc1 (stereo not given),-6,8,17,60*,7
SMILES,D3 ag,DRD3 antagonist,D1 antag,D1 agonist,D1 PAM
COc1ccc(C(CNS(=O)(=O)c2ccc(NC(C)=O)c(OC)c2)N2CCCCC2)cc1 (stereo not given),-8,9,nt,nt,nt
C=CCSc1nc2ccccc2n1C(=O)/C=C/c1cc(OC)c(OC)c(OC)c1,-54,-61*,-9,3,-2
CCCc1ccc2c(C(F)(F)F)cc(C(F)(F)F)cc2n1,8,-22,nt,nt,nt
O=C(CCCc1cccs1)N1CCN(S(=O)(=O)c2ccccc2Br)CC1,-1,-2,-31*,1,-12
C/C(N)=C(/C#N)C(=O)CSc1nnc(-c2ccc(OC(F)F)cc2)o1,1,2,-37*,4,-7
Cc1csc(Sc2ccc([N+](=O)[O-])cc2C(=O)OCC(=O)NC2CCCC(C)C2C)n1 (stereo not given),-2,-12,-32*,1,3
N#Cc1nc(Nc2ccc(-c3ccccc3)cc2)nc(NC2CCCC2)n1,nt,nt,21,5,-5
O=C(Nc1cccc(C(=O)N2CCOCC2)c1)C1CC1,-8,29,nt,nt,nt
Cc1ccccc1NC(=O)c1cc(N)ccc1N1CCCCC1,-10,-10,-55*,-2,-15
CCc1ccc(-c2cc(C)no2)cc1S(=O)(=O)Nc1cc(C)on1,-24,-75*,2,3,-5
Cc1ccc(NCCC(=O)c2ccc(Cl)cc2)cc1C,-7,-22,10,0,-5
O=C(COC(=O)c1ccc(O)cc1)Nc1ccc(S(=O)(=O)N2CCCC2)cc1,1,0,nt,nt,nt
CNCC[C@@H](Oc1ccc(C(F)(F)F)cc1)c1ccccc1,nt,nt,nt,46*,nt
CC(C)C(C)NC(=O)COC(=O)c1cccc(C(=O)OCC(=O)NC(C)C(C)C)n1 (stereo not given),1,-2,-7,4,-13
Cn1c(=O)[nH]c2cc(-c3noc(-c4ccc(C#N)cc4)n3)ccc21,3,nt,-8,2,0
CCCN1CCN(CCCNC(=S)Nc2ccc3nc(N4CCN(CC)CC4)cc(C)c3c2)CC1,-18,?,8,2,-1
Cc1ccc([N+](=O)[O-])cc1S(=O)(=O)N1CCn2cccc2C1c1ccc(F)c(F)c1 (stereo not given),-17,nt,nt,-1,-2
Cc1ccccc1CSc1nc2c(sc3ccccc32)c(=O)n1CCCC(=O)NCCCOC(C)C,1,nt,-40*,7,-6
CCOc1ccc(C(=O)NCCN2CCOCC2)cc1,-9,-18,8,1,0
CCCNC(=O)C1(C)CCN(Cc2cc(C(F)(F)F)ccc2Cl)C1 (stereo not given),-14,-57*,nt,nt,nt
Nc1ccc2c3c(cccc13)C(=O)N(c1ccccc1)C2=O,12,11,-42*,384*,-6
FC(F)(F)c1cccc(N2CCN(C(=S)NC3CCCC3)CC2)c1,-14,0,-17,1,-10
Cc1ccc(Cn2nnc3sc4c(c3c2=O)CCC(C)C4)cc1 (stereo not given),-10,nt,5,0,-3
Cc1cccc(N2CCN(Cc3nc(-c4cccc(Cl)c4)oc3C)CC2)n1,-12,?,20,1,0

# High-throughput results deposited in PubChem by National Center for Advancing Translational Sciences (NCATS).
